In PubChem BioAssay (NCI) one finds growth data, which are given here for 16 compounds.

Some test systems named below: SR leukemia; RPMI-8226 leukemia; OVCAR-8 ovarian; OVCAR-5 ovarian; OVCAR-4 ovarian; SK-OV-3 ovarian; IGROV1 ovarian; OVCAR-3 ovarian; HS 578T breast; NCI/ADR-RES ovarian.
Assay in all cases: NCI-60 one-dose screen, 48 h (100 = growth as untreated, 0 = no growth, -100 = all killed)
Holding throughout (conditions): 10 µM unless noted

Each structure is given as a SMILES string. This is part of a sample that, as a whole, favours compounds with a hit. Of some 83,000 tested, about 20% had one in any assay.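 96-well plates, one dose, 48 hours. Percent growth reported; active if below 10.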 A number with no mark means an inactive call. Calls of active or inactive are those of the source.

With `CCOC(=O)C(COS(C)(=O)=O)(COS(C)(=O)=O)C(=O)OCC`, the growth with SR leukemia was 90.9%; with RPMI-8226 leukemia, 110%; in the experiment on OVCAR-8 ovarian, 103%; in the experiment on OVCAR-5 ovarian, 105%; with OVCAR-4 ovarian, 107%; in the experiment with SK-OV-3 ovarian it was 104%. The growth with IGROV1 ovarian was 104%; in the experiment with OVCAR-3 ovarian it was 106%; in the experiment on HS 578T breast, 104%; in the experiment on NCI/ADR-RES ovarian it was 103%.
Consider `CC(=O)c1cccc(O)c1`, for which the growth in the experiment on SR leukemia was 90.6%; with RPMI-8226 leukemia, 105%; in the experiment on OVCAR-8 ovarian, 103%; with OVCAR-5 ovarian, 96.4%; with OVCAR-4 ovarian it was 93.6%; with SK-OV-3 ovarian, 104%. For the same compound, the growth was 106% in the experiment on IGROV1 ovarian, 115% in the experiment on OVCAR-3 ovarian, 96.5% with HS 578T breast and 100% in the experiment with NCI/ADR-RES ovarian.
In the case of `CCNC(=O)Oc1ccc[nH]c1=O`, the growth in the experiment on SR leukemia is 76.4%; in the experiment on RPMI-8226 leukemia it was 93.4%; with OVCAR-8 ovarian, 25.9%; in the experiment with OVCAR-5 ovarian, 102%; with OVCAR-4 ovarian, 98.3%; in the experiment with SK-OV-3 ovarian, 103%. Besides, the growth in the experiment with IGROV1 ovarian is 97.9%; in the experiment on OVCAR-3 ovarian, 112%; in the experiment on HS 578T breast, 95.2%; in the experiment with NCI/ADR-RES ovarian, 102%.
On to `CC(=O)OCC1CCC(COC(C)=O)CC1` (stereo not given), for which the growth is 95.7% in the experiment on SR leukemia; 103% in the experiment with RPMI-8226 leukemia; 106% with OVCAR-8 ovarian; 106% in the experiment on OVCAR-5 ovarian; 111% in the experiment with OVCAR-4 ovarian; 87.9% with SK-OV-3 ovarian. Further, the growth in the experiment on IGROV1 ovarian is 105%; in the experiment with OVCAR-3 ovarian, 102%; with HS 578T breast, 106%; in the experiment on NCI/ADR-RES ovarian, 99.2%.
Regarding `CC(=O)c1cc(O)ccc1O`, the growth with SR leukemia is 94.2%; in the experiment on RPMI-8226 leukemia it was 119%; with OVCAR-8 ovarian, 95.9%; with OVCAR-5 ovarian, 99.9%; in the experiment on OVCAR-4 ovarian, 108%; in the experiment with SK-OV-3 ovarian it was 107%. In addition, the growth with IGROV1 ovarian was 117%; in the experiment with OVCAR-3 ovarian, 119%; with HS 578T breast, 110%; with NCI/ADR-RES ovarian it was 92.8%.
With `COC(=O)Cc1cc(COC(C)=O)ccc1C`, the growth with SR leukemia was 75.4%; in the experiment on RPMI-8226 leukemia it was 110%; in the experiment with OVCAR-8 ovarian it was 108%; in the experiment on OVCAR-5 ovarian it was 103%; with OVCAR-4 ovarian it was 114%; in the experiment with SK-OV-3 ovarian, 125%. The growth in the experiment on IGROV1 ovarian was 107%; in the experiment with OVCAR-3 ovarian, 109%; in the experiment on HS 578T breast, 112%; in the experiment on NCI/ADR-RES ovarian, 107%.
As for `CC1(C)CC(=O)C=C(N)C1`, the growth in the experiment on SR leukemia was 108%; in the experiment on RPMI-8226 leukemia, 178%; with OVCAR-8 ovarian, 97.1%; in the experiment on OVCAR-5 ovarian, 89.3%; in the experiment on OVCAR-4 ovarian, 91.7%; in the experiment with SK-OV-3 ovarian, 145%. For the same compound, the growth was 101% with IGROV1 ovarian, 106% in the experiment with OVCAR-3 ovarian, 77.9% in the experiment on HS 578T breast and 83.4% in the experiment on NCI/ADR-RES ovarian.
As to `O=C(O)CCCCCNC(=O)OCc1ccccc1`, the growth in the experiment with SR leukemia is 98%; with RPMI-8226 leukemia it was 81.5%; with OVCAR-8 ovarian, 112%; in the experiment on OVCAR-5 ovarian, 97.7%; with OVCAR-4 ovarian, 98.5%; in the experiment on SK-OV-3 ovarian, 106%. For the same compound, the growth in the experiment with IGROV1 ovarian is 93.9%; with OVCAR-3 ovarian, 104%; in the experiment on NCI/ADR-RES ovarian, 110%.
As for `OCC1OC(n2ccc3c2ncn2ncnc32)C(O)C1O` (stereo not given), the growth was 20.6% in the experiment with SR leukemia; 60.7% with RPMI-8226 leukemia; 6.1% (active) in the experiment with OVCAR-8 ovarian; 30.2% with OVCAR-5 ovarian; 53.3% in the experiment on OVCAR-4 ovarian; 58% in the experiment on SK-OV-3 ovarian. The growth is 53.4% in the experiment with IGROV1 ovarian, 28.9% in the experiment on OVCAR-3 ovarian, 65.2% with HS 578T breast and 23.1% with NCI/ADR-RES ovarian.
For `O=C(O)c1ccccc1Cc1ccc2c(c1)CCCC2`, the growth is 106% with SR leukemia; 108% in the experiment on RPMI-8226 leukemia; 105% in the experiment on OVCAR-8 ovarian; 104% in the experiment on OVCAR-5 ovarian; 111% in the experiment with OVCAR-4 ovarian; 111% in the experiment on SK-OV-3 ovarian. Moreover, the growth with IGROV1 ovarian was 99.5%; in the experiment with OVCAR-3 ovarian, 111%; in the experiment on NCI/ADR-RES ovarian it was 115%.
Take `COc1c(CNC(=O)CCl)cc2[nH]c(C)cc2c1CNC(=O)CCl`: the growth was 34.9% with SR leukemia; 58.5% in the experiment with RPMI-8226 leukemia; 53% in the experiment with OVCAR-8 ovarian; 96.7% with OVCAR-5 ovarian; 45.3% with OVCAR-4 ovarian; 70.3% with SK-OV-3 ovarian. For the same compound, the growth in the experiment on IGROV1 ovarian was 33.8%; in the experiment on OVCAR-3 ovarian it was 30.9%; in the experiment on NCI/ADR-RES ovarian, 118%.
As for `Cn1c(=O)c2[nH]c(CC(=O)O)nc2n(C)c1=O`, the growth with SR leukemia was 99.3%; with RPMI-8226 leukemia, 108%; in the experiment with OVCAR-8 ovarian, 102%; in the experiment on OVCAR-5 ovarian, 106%; with OVCAR-4 ovarian, 118%; in the experiment with SK-OV-3 ovarian, 106%. Further, the growth with IGROV1 ovarian is 103%; in the experiment on OVCAR-3 ovarian, 108%; in the experiment on HS 578T breast, 107%; in the experiment on NCI/ADR-RES ovarian it was 102%.
In the case of `c1ccc2[nH]c(Cc3nc4ccccc4[nH]3)nc2c1`, the growth is 100% in the experiment with SR leukemia; 71.9% in the experiment with RPMI-8226 leukemia; 112% with OVCAR-8 ovarian; 92% with OVCAR-5 ovarian; 96.5% in the experiment on OVCAR-4 ovarian; 126% with SK-OV-3 ovarian. For the same compound, the growth was 92.2% with IGROV1 ovarian, 122% in the experiment with OVCAR-3 ovarian and 110% in the experiment on NCI/ADR-RES ovarian.
On to `OCC(O)COc1ccc(Cl)cc1Cl` (stereo not given), for which the growth is 101% in the experiment with SR leukemia; 102% in the experiment with RPMI-8226 leukemia; 92.4% in the experiment on OVCAR-8 ovarian; 101% in the experiment with OVCAR-5 ovarian; 101% in the experiment on OVCAR-4 ovarian; 91.7% in the experiment on SK-OV-3 ovarian. For the same compound, the growth in the experiment on IGROV1 ovarian is 101%; with OVCAR-3 ovarian, 110%; with HS 578T breast it was 102%; with NCI/ADR-RES ovarian, 110%.
Take `CCOC(=O)C(C#N)=C1CCN(C)CC1`: the growth is 79.9% in the experiment with SR leukemia; 102% with RPMI-8226 leukemia; 93% in the experiment with OVCAR-8 ovarian; 111% in the experiment on OVCAR-5 ovarian; 119% with OVCAR-4 ovarian; 118% with SK-OV-3 ovarian. The values for the growth with IGROV1 ovarian, in the experiment on OVCAR-3 ovarian and with NCI/ADR-RES ovarian were 96.9%, 117% and 115%, respectively.
Take `CCOc1ccc(NC(=S)N2CCC(CCCC3CCN(C(=S)Nc4ccc(OCC)cc4)CC3)CC2)cc1`: the growth with SR leukemia was 95.2%; in the experiment with RPMI-8226 leukemia, 65.8%; in the experiment with OVCAR-8 ovarian, 92.2%; in the experiment with OVCAR-5 ovarian it was 102%; in the experiment with OVCAR-4 ovarian, 85.1%; in the experiment with SK-OV-3 ovarian it was 91.1%. Moreover, the growth in the experiment on IGROV1 ovarian is 94.5%; in the experiment with OVCAR-3 ovarian, 79.3%; with HS 578T breast, 85.3%; in the experiment on NCI/ADR-RES ovarian, 94%.
